Measurements reported in PubChem BioAssay AID1460 (National Center for Advancing Translational Sciences (NCATS), 2008).
Out of some 270,000 compounds screened, about 5,800 (2.1%) were called active. Roughly 16% stayed inconclusive and do not appear here. The call rests on the fitted dose curve; in most records, active means well fitted inhibition curve with a large enough effect; inconclusive means small, poorly fitted or top-dose-only effect; inactive means flat fitted curve, though single readings scatter. The list comes from a sample in which actives are over-represented; it also holds similar structures and randomly drawn compounds.

target: Microtubule-associated protein tau (Homo sapiens) (UniProt P10636); test: qHTS for Inhibitors of Tau Fibril Formation, Thioflavin T Binding; conditions: recombinant tau K18 P301L (four-repeat tau fragment), heparin-induced fibrillization, ThT fluorescence; series mostly up to 57.4 µM; activity, negative = inhibition: at the top concentration; further: nearly all actives have a fitted effect of over 55% in size
Procedure, shortened: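 Aggregation was driven by heparin (20 uM final) acting on recombinant tau […] bearing P301L in 100 mM sodium acetate pH 7; fibrils were detected with Thioflavin T.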
On the % scale 0 is the no-effect control and ±100 the full control effect; potency means the concentration at half of the fitted maximal effect.

Chain of Microtubule-associated protein tau (Homo sapiens) (P10636 561-689 P618L limits assumed): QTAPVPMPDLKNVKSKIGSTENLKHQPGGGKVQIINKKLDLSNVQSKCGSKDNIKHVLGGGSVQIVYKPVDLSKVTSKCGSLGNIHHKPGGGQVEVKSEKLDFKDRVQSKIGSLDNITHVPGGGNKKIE

SMILES | activity, negative = inhibition | Potency
COc1ccc(C2=NN(c3nc4ccccc4s3)C(=O)C2)cc1 |  | 10 µM (active)
Cc1cc(C)cc(NC(=O)CCCc2nc(-c3ccccc3Cl)no2)c1 | 12.5% (inactive) | 
Cc1ccc(CNC(=O)CSc2c(C)cnc3c2c(=O)n(C)c(=O)n3C)cc1 | -3.11% (inactive) | 
COc1ccc(S(=O)(=O)n2nc(C)c(S(=O)(=O)N3CCCCCC3)c2C)cc1 | -5.22% (inactive) | 
CSc1nc(Nc2ccc(F)cc2)cc(-c2ccccc2)n1 | 1.92% (inactive) | 
O=C(Nc1ccc2nc(SCC(=O)N3CCCc4ccccc43)sc2c1)c1ccc(Cl)cc1 | -9.33% (inactive) | 
CC(=O)c1cc2c(cc1N)OCO2 | -6.51% (inactive) | 
c1cnc(Nc2nc(-c3ccc4ccccc4c3)cs2)nc1 | -9.51% (inactive) | 
Cc1ccc(N=C2NC(=O)/C(=C/C=C/c3ccco3)S2)cc1C |  | 4.47 µM (active)
CCN(CC)c1ccc(NC(=O)CN2C(=O)c3cccnc3Oc3ccc(Cl)cc32)c(C)c1 | -3.19% (inactive) | 
COCCNC(=O)c1ccccc1NS(=O)(=O)c1ccc(C)c([N+](=O)[O-])c1 | 5.22% (inactive) | 
CCOC(=O)c1cc(-c2ccc(OC)c(S(=O)(=O)Nc3ccc(OC)cc3OC)c2)on1 | -17.3% (inactive) | 
CCOC(=O)c1c(N)sc(C(C)=O)c1C | -16.5% (inactive) | 
O=C1OC(NC(=O)c2ccccc2)C(N2CCOCC2)=C1Cl (stereo unspecified) | -9.42% (inactive) | 
O=C(N/N=C/c1ccc2c(c1)OCO2)C(=O)N1CCCC1 | -6.29% (inactive) | 
O=C(NCC(c1cccnc1)N1CCc2ccccc21)c1cccc(C(F)(F)F)c1 (stereo unspecified) | -1.15% (inactive) | 
CC(=O)N1CCCc2cc(S(=O)(=O)Nc3ccc(Cl)cc3F)ccc21 | -5.83% (inactive) | 
O=C(NCC(c1ccc(Cl)cc1)N1CCOCC1)c1ccccc1F (stereo unspecified) | -2.31% (inactive) | 
COc1ccc(S(=O)(=O)c2cn(C)c3cc(N4CCCCC4)c(F)cc3c2=O)cc1 | 0.721% (inactive) | 
Cc1ccc(NC(=O)Cn2cnc3nc4c(cc3c2=O)CCCC4)cc1Cl | 6.45% (inactive) | 
COc1cc(NC(=O)c2noc3c2CSc2ccccc2-3)cc(OC)c1OC | -11.9% (inactive) | 
Cc1cc(N2CCN(c3ccccc3)CC2)nc(N2CCOCC2)n1 | -15.2% (inactive) | 
O=C(CSc1nnc(-c2ccccc2F)o1)Nc1cccc(C(F)(F)F)c1 | -3.91% (inactive) | 
N/C(=N\OC(=O)Cc1ccccc1[N+](=O)[O-])c1ccc(Br)cc1 | -2.47% (inactive) | 
COc1ccc(C)cc1N(C)C(=O)c1c(C)oc2ncnc(N3CCOCC3)c12 | -4.51% (inactive) | 
COc1ccc(N2CCN(C(=O)CSc3ncnc4c3cnn4-c3ccc(OC)cc3)CC2)cc1 | -11.1% (inactive) | 

SMILES | activity, negative = inhibition | Potency
CCOC(=O)c1c(NC(=O)COc2cc(C)ccc2C(C)C)sc(C)c1C |  | 25.1 µM (active)
Cc1cc(C(=O)COC(=O)C2CC2)c(C)n1-c1ccc(F)cc1 | -7.67% (inactive) | 
COc1ccc(CNC(=O)CSc2nc3ccccc3nc2Cc2ccccc2)cc1 | 0.19% (inactive) | 
N#Cc1c(NC(=O)CCCl)sc2c1CCCCC2 | 0.0781% (inactive) | 
Cc1ccc(N2C(=O)S/C(=C/c3cn(C)c4ccccc34)C2=O)cc1 | -15.5% (inactive) | 
CCc1nc(NCCO)c(C#N)c2c1CCCC2 | -1.9% (inactive) | 
COC(=O)Cc1[nH]n(-c2nc3ccccc3s2)c(=O)c1C(C)=Nc1ccc(OC)cc1 | 12% (inactive) | 
COc1ccc2c(Sc3ccc(C)cc3)c(C(=O)NC(C)c3ccccc3)[nH]c2c1 (stereo unspecified) | 2.48% (inactive) | 
CCOC(=O)c1ccccc1C(=O)N1CCOCCOCCOCC1 | -6.87% (inactive) | 
CCCCc1nc(NCc2ccccc2)c(C#N)c2c1CCCC2 | -11.9% (inactive) | 
CCn1c2c(c(=O)n3ncc(C(=O)N4CCN(c5ccccc5)CC4)c13)CN(Cc1ccc(OC)cc1)CC2 | -8.87% (inactive) | 
COc1ccccc1-c1nnc(SCC(N)=O)o1 | 7.71% (inactive) | 
Cc1ccc2cccc(NC(=O)c3ccc(OC(C)C)cc3)c2n1 | 2.4% (inactive) | 
COc1ccc(N2CCN(C(C)=C3C(=O)c4ccccc4C3=O)CC2)cc1 | 18.2% (inactive) | 
CCOC(=O)C1=C(C)NC(=O)NC1c1ccccc1 (stereo unspecified) | -5.11% (inactive) | 
c1ccc(Nc2nc(-c3ccncc3)cs2)nc1 | -22.3% (inactive) | 
CC(=O)c1cc(-c2ccccc2)[nH]c1N1CCCC1 |  | 14.1 µM (active)
NC(=O)c1sc2nc3c(c(-c4ccccc4)c2c1N)CCC3 | -18% (inactive) | 
CC(C)(C)c1ccc(C(=O)Nc2ccc3c(c2)CCCN3C(=O)c2cccs2)cc1 | -12.8% (inactive) | 
Cc1nc(N2CCOCC2)nc2c1CCCC2 | -16.3% (inactive) | 
Oc1ccc(N=Cc2sc3ccccc3c2Cl)cc1 |  | 7.08 µM (active)
CCc1c(C)sc(NC(=O)/C=C/c2ccc3c(c2)OCO3)c1C(=O)OC | 8.02% (inactive) | 
CNC(=S)Nc1ccc([N+](=O)[O-])cc1 | -10.3% (inactive) | 
COc1cc(/C=C(\C#N)c2nc3c(s2)CC(C)CC3)ccc1O (stereo unspecified) |  | 12.6 µM (active)
Cc1oc2cc([N+](=O)[O-])c(O)c([N+](=O)[O-])c2c1C(=O)c1ccc(Br)cc1 |  | 10 µM (active)
COc1ccc(-c2nc3sc(CCNS(=O)(=O)c4ccc(F)c(C)c4)c(C)n3n2)cc1 | -9.65% (inactive) | 

SMILES | activity, negative = inhibition | Potency
O=C(NCC(c1ccco1)S(=O)(=O)c1cccs1)c1ccc(F)cc1 (stereo unspecified) | 1.11% (inactive) | 
Cc1cc(N/N=C/c2ccccc2F)c2ccccc2n1 | 0.109% (inactive) | 
COc1ccc(Cc2nc3ccc(C(=O)NCc4ccccc4C)cc3o2)cc1 | -12.9% (inactive) | 
Cc1nn(CC(=O)N/N=C/c2ccc(F)cc2)c(C)c1[N+](=O)[O-] | -6.13% (inactive) | 
CN(C)c1ccnc2sc(C(=O)c3ccccc3)c(N)c12 | -18.6% (inactive) | 
COc1ccc(-c2nn3c(=O)cc(CN4CCN(C(=O)c5ccc(OC)c(OC)c5)CC4)nc3s2)cc1 | -16.3% (inactive) | 
O=S(=O)(c1ccc(Br)cc1)c1nnn2c1nc(N1CCOCC1)c1sccc12 | -10.4% (inactive) | 
CCC(=O)Nc1c(C(=O)N2CCN(c3ccc(F)cc3)CC2)oc2ccccc12 | -8.2% (inactive) | 
Cc1ccc(Cc2nc3ccccc3nc2SCC(=O)Nc2cccc(C(F)(F)F)c2)cc1 | 2.29% (inactive) | 
Cc1ccc(-c2csc(NC(=O)c3cnccn3)n2)cc1C | -7.61% (inactive) | 
CCN(CC)c1ccc(/C=N/Nc2nc(C)cc(C)n2)c(O)c1 | 4.14% (inactive) | 
COc1cc(C=O)c(Br)cc1OCC(=O)NCc1ccccc1 | 2.3% (inactive) | 
COCCNC(=O)CCCN1C(=O)c2ccccc2Sc2ncccc21 | -0.918% (inactive) | 
O=[N+]([O-])c1cc(S(=O)(=O)Nc2cccc(Cl)c2)ccc1N=Nc1c(O)[nH]c2ccccc12 |  | 10 µM (active)
COc1ccccc1-c1noc(-c2ccc(NCc3ccccc3)c([N+](=O)[O-])c2)n1 | -4.22% (inactive) | 
COc1ccc(C(=O)Nc2ccc3c(c2)OCO3)cc1OC | -17.1% (inactive) | 
O=C1/C(=C/c2ccc3c(c2)OCO3)CCC/C1=C\c1ccc2c(c1)OCO2 |  | 3.98 µM (active)
COc1ccc(Cc2nc3ccc(C(=O)NCc4ccccc4Cl)cc3o2)cc1 | -9.09% (inactive) | 
Cn1cc(/C=C/c2nc3ccccc3c(=O)n2-c2cccc([N+](=O)[O-])c2)c2ccccc21 | -5.45% (inactive) | 
Cc1ccc(C(=O)c2ccc(N3CCN(C)CC3)c([N+](=O)[O-])c2)cc1 | 2.39% (inactive) | 
CC(=O)c1ccc(NS(=O)(=O)c2ccc(-c3cc(C)no3)s2)cc1 | 0.58% (inactive) | 
Cc1nonc1NC(=O)CSc1nc2ccccc2cc1C#N |  | 1.78 µM (active)
CCN1C(=O)/C(=C2/Sc3ccccc3N2CCCS(=O)(=O)O)SC1=S | 7.21% (inactive) | 
c1ccc(CSc2nnc(-c3ccco3)c(-c3ccco3)n2)cc1 |  | 7.94 µM (active)
Cc1ccc(NC(=O)Cn2nnc3sc4c(c3c2=O)CCC(C)C4)cc1 (stereo unspecified) | -3.78% (inactive) | 
COc1ccc2c(c1)C(C)=CC(C)(C)N2C(=O)Nc1ccccc1 |  | 28.2 µM (active)

SMILES | activity, negative = inhibition | Potency
CC(=O)N/N=C/c1cc2c(cc1[N+](=O)[O-])OCO2 | 4.29% (inactive) | 
CCc1cccc(NC(=O)Cn2nc(CC)n3c(cc4cc(C)ccc43)c2=O)c1 | 6.72% (inactive) | 
COc1cccc(CNS(=O)(=O)c2cc3c(cc2C)n(C)c(=O)c(=O)n3C)c1 | -7.39% (inactive) | 
O=C(Nc1nc(-c2ccc(-c3ccccc3)cc2)cs1)c1cnccn1 | -14.1% (inactive) | 
CCOc1ccc2cc(C#N)c(SCC(=O)OC)nc2c1 |  | 3.16 µM (active)
CCOC(=O)c1c(C)[nH]c(C)c1S(=O)(=O)N1CCCC(C(=O)NCc2ccccc2Cl)C1 (stereo unspecified) | -14.6% (inactive) | 
CCOC(=O)Cc1csc(NC(=O)CSc2nc(C)cc(=O)[nH]2)n1 |  | 28.2 µM (active)
CCS(=O)(=O)c1cc([N+](=O)[O-])c(Sc2ccccc2N)s1 |  | 10 µM (active)
CC(C)Oc1ccc(NC(=O)c2cc3ccccc3o2)cc1 | -14.6% (inactive) | 
CC1(C)CC(=O)c2ccc(O)cc2O1 | -1.2% (inactive) | 
CC(C)c1ccc(C2CC(=O)N3CN(C4CCCCC4)CSC3=C2C#N)cc1 (stereo unspecified) |  | 22.4 µM (active)
Nc1nc(SCc2ccccc2Cl)n[nH]1 | -8% (inactive) | 
O=C(Nc1ccc2nc(SCCOc3ccccc3Cl)sc2c1)c1ccco1 | 5.98% (inactive) | 
CCOC(=O)c1cc(Sc2ccccc2N)cc(C(=O)OCC)n1 | -0.497% (inactive) | 
COc1ccc(SCc2cc(=O)c3ccc(C)c(C)c3[nH]2)cc1 | -4.47% (inactive) | 
O=C(NCc1ccco1)C1CCCN(S(=O)(=O)c2ccccc2)C1 (stereo unspecified) | 9.5% (inactive) | 
CCN(Cc1ccccc1)C(=O)c1cn(-c2cccc(OC)c2)c(=O)c2ccccc12 | -12% (inactive) | 
Cc1nc2ccccc2cc1O | -0.125% (inactive) | 
Oc1ccc(N=Cc2c(O)ccc3ccccc23)cc1 |  | 12.6 µM (active)
Oc1c(Cl)cc(Cl)c(Cl)c1Cc1c(O)c(Cl)cc(Cl)c1Cl |  | 20 µM (active)
C(=N\N1CCN(c2ccccn2)CC1)/C1=C(N2CCOCC2)C(=C/c2ccccc2)/CC1 |  | 11.2 µM (active)
Cc1ccc(/C=C(\C#N)C(=O)Nc2cccc3ncccc23)o1 |  | 14.1 µM (active)
COc1ccc(Cl)cc1C(=O)Nc1ccc(N(C)C(C)=O)cc1 | -6.83% (inactive) | 
